Screens from PubChem BioAssay.
Hits are enriched below; roughly 8.7% of the tested compounds scored in any of these assays.
VACV Venus inh: vaccinia inhibition (Venus reporter) | 0.46% of 330,000 active | Potency, µM (doses to about 36.5 µM), inactives show at the top dose activity change, negative = inhibition, most hits filed as inhibitors | Vaccinia virus Venus reporter expression, fluorescence | AID 720580; calls by dose curve; tested in A549 cells; also: nearly all actives have a fitted effect of over 30% in size
VACV mCherry inh: vaccinia inhibition (mCherry reporter); 0.63% of 310,000 active; Vaccinia virus mCherry reporter infection, fluorescence; Potency, µM (highest dose often 36.5 µM), for inactives: at the highest dose activity change, negative = inhibition, most hits filed as inhibitors; calls by dose curve; tested in A549 cells; also: nearly all actives have a fitted effect of over 35% in size
Pf growth 48h: inhibits P. falciparum growth in the first generation, 48 h | P. falciparum luciferase growth in erythrocytes, 48 h | Potency, µM (doses to about 28.7 µM), inactives show at the highest dose activity change, negative = inhibition, most hits filed as inhibitors | 5.9% of 310,000 active | AID 504832
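Erythrocytes infected with P. falciparum carrying an integrated firefly luciferase reporter (2% hematocrit, 0.1% parasitemia final) were exposed to compounds in RPMI 1640 with 0.5% Albumax at 37 C, 5% CO2. Growth inhibition was scored as reduced luminescence.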
AMA1-RON2 inh: disrupts binding of P. falciparum AMA1 to RON2. AlphaScreen AMA1-biotinylated RON2 peptide binding. Potency, µM (series often up to 58.2 µM), without a hit: top-dose activity change, negative = inhibition, usual class: inhibitors. 0.2% of 360,000 active. AID 720542;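 also: 0% = vehicle wells and -100% = peptide control; nearly all actives have a fitted effect of over 45% in size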
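AMA1 (3D7) with his tag at 25 nM final met compounds first, then biotinylated RON2 peptide at 25 nM; detection used donor plus acceptor beads, 10 µg/mL apiece, read by AlphaScreen after 30 min at room temperature.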
Pf growth 96h: P. falciparum growth inhibition at 96 hour, primary screen for plastid delayed-death inhibitors. P. falciparum luciferase reporter growth, 96 h. Potency, µM (top dose mostly 28.7 µM), without a hit: at the highest dose activity change, negative = inhibition, most hits filed as inhibitors. 6.9% of 320,000 active
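Readout is luminescence from an integrated firefly luciferase in P. falciparum. Red cells, 2% hematocrit and 0.05% parasitemia final, were cultured with compound through two parasite generations (96 hours) at 37 C, 5% CO2.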
* = called active by the depositor; [ ] = dose if it differs, or a comment. Unless noted, calls follow the shape of the dose curve; as a rule, active = well fitted curve in the direction sought with a large enough effect; inconclusive = small, poorly fitted or top-dose-only effect, or another doubt; inactive = no such curve, though single readings can be large; an effect the other way counts as inactive or inconclusive. Unless noted, % is scaled to controls: 0 for no effect and ±100 for the full control effect; potency is read from the fitted curve at half-maximal effect.

Cc1ccc(-n2ncc(C(=O)NC3CCN(Cc4ccccc4)CC3)c2C2CCN(C(=O)OC(C)(C)C)CC2)cc1C was read as VACV Venus inh -16% and VACV mCherry inh 0%.
For O=C(CSc1nc2ccccc2nc1Cc1ccc(Cl)cc1)N1CCCc2ccccc21 the results were VACV Venus inh -13% and VACV mCherry inh -4%.
`Cc1ccccc1N/C(SCc1ccc(Cl)cc1)=C(/C#N)C(=O)NCc1ccco1` gave Pf growth 48h inconclusive, AMA1-RON2 inh 4% and Pf growth 96h inconclusive.
`O=c1[nH]c(-c2ccccn2)nc2sc(-c3ccccc3)cc12` gave VACV Venus inh inconclusive, VACV mCherry inh 4.5µM*, Pf growth 48h 62%, AMA1-RON2 inh 120% and Pf growth 96h inconclusive.
For Cc1occc1C(=O)N(C)CC1CCCN(CCc2ccc(Cl)cc2)C1 (stereo not drawn) the results were VACV Venus inh -16%, VACV mCherry inh -3% and AMA1-RON2 inh -3%.
Screening COc1ccccc1/C=N/n1cnnc1 returned VACV Venus inh -2%, VACV mCherry inh -9%, Pf growth 48h 36% and AMA1-RON2 inh -2%.
Screening CCNC(=S)N1CCN(C(c2ccccc2)c2ccccc2)CC1 returned VACV Venus inh -20%, VACV mCherry inh -18%, Pf growth 48h 13µM*, AMA1-RON2 inh -7% and Pf growth 96h 8.3µM*.
Screening CC(=O)N(C)c1ccc(N=Nc2c(C)[nH]n(-c3ccccc3)c2=O)cc1 returned Pf growth 48h inconclusive, AMA1-RON2 inh -1% and Pf growth 96h 12µM*.
Screening Cc1cc(N2CCN(c3ccccn3)CC2)n2c(nc3ccccc32)c1C#N returned VACV Venus inh 0%, VACV mCherry inh -2%, Pf growth 48h 4.7µM*, AMA1-RON2 inh 7% and Pf growth 96h 1%.
O=C(Nc1cc(F)ccc1F)N1CCC(CN2CCOCC2)CC1 was read as VACV Venus inh -15% and VACV mCherry inh -14%.
Screening COc1ccccc1CNC(=O)c1ccc(-c2ccccc2C(F)(F)F)o1 returned VACV Venus inh inconclusive, VACV mCherry inh 11µM*, Pf growth 48h inconclusive, AMA1-RON2 inh 2% and Pf growth 96h inconclusive.
For O=C(c1ccc(S(=O)(=O)c2ccccc2Cl)c([N+](=O)[O-])c1)N1CCCCCC1 the results were VACV Venus inh -25%, VACV mCherry inh -13%, Pf growth 48h inconclusive, AMA1-RON2 inh 2% and Pf growth 96h 13µM*.
For COc1cc(OC)c(/C=N/NC(N)=S)cc1Br the results were VACV Venus inh 1.3µM*, VACV mCherry inh 1µM*, Pf growth 48h -2%, AMA1-RON2 inh 25% and Pf growth 96h inconclusive.
`COc1ccccc1N1C(=O)C2C(c3ccccc3F)NN(C(=O)c3ccc(C)cc3)C2C1=O` (stereo not drawn) gave Pf growth 48h 18%, AMA1-RON2 inh 0% and Pf growth 96h inconclusive.
CNC(=S)N/N=C/c1cn(CCOc2ccc(OC)cc2)c2ccccc12 was read as VACV Venus inh inconclusive, VACV mCherry inh inconclusive, Pf growth 48h inconclusive, AMA1-RON2 inh 22%[2.32 µM] and Pf growth 96h 5.9µM*.
COc1ccc(CCn2c(=N)c(C(=O)NC3CCCC3)cc3c(=O)n4ccccc4nc32)cc1OC was read as Pf growth 48h 4.1µM*, AMA1-RON2 inh 6% and Pf growth 96h 3.3µM*.
Screening Cc1ccccc1CN1C[C@@H]2C[C@@H](c3cn[nH]c3-c3ccccc3)N3CCC[C@@]23C1=O returned VACV Venus inh -7%, VACV mCherry inh -11%, Pf growth 48h 1.7µM*, AMA1-RON2 inh 2% and Pf growth 96h inconclusive.
`CN(CCNC(=O)c1cccc(N2CCCC2=O)c1)Cc1ccccc1` gave VACV Venus inh 3%, VACV mCherry inh -3%, AMA1-RON2 inh -9% and Pf growth 96h 44%.
For CCc1ccccc1NC1c2ccccc2C(=O)N1c1cc(C)ccn1 (stereo not drawn) the results were VACV Venus inh 8%, VACV mCherry inh inactive, Pf growth 48h 13µM*, AMA1-RON2 inh -10% and Pf growth 96h 50%.
`COc1ccccc1NS(=O)(=O)c1cccc(NC(=O)c2nn(C)c(=O)c3ccccc23)c1` gave Pf growth 48h inconclusive, AMA1-RON2 inh -2% and Pf growth 96h 10µM*.
`CCN1CCCC1CNC(=O)CS(=O)(=O)Cc1nc(-c2ccccc2C)oc1C` (stereo not drawn) gave VACV Venus inh -2%, VACV mCherry inh 26%, Pf growth 48h 12µM*, AMA1-RON2 inh -7% and Pf growth 96h -16%.
For CSc1ccc(CCNC(=O)c2ccc(-c3nc(COc4ccccc4)c(C)o3)cc2)cc1 the results were VACV Venus inh -11% and VACV mCherry inh 4%.
For CCOC(=O)c1c(C)[nH]c(C)c1S(=O)(=O)N(C)CC(=O)Nc1cc(Cl)ccc1OC the results were VACV Venus inh -8% and VACV mCherry inh -10%.
Screening C/C(Cn1nnc([N+](=O)[O-])n1)=N\NC(=O)c1ccncc1 returned VACV Venus inh inconclusive, VACV mCherry inh inconclusive, Pf growth 48h -15%, AMA1-RON2 inh 82% and Pf growth 96h inconclusive.
Screening CN(C)c1ccc(-c2nnc(SCC(=O)NCc3ccco3)n2C)cc1 returned VACV Venus inh -13% and VACV mCherry inh -11%.
Screening CCOc1cc(CNc2ccc3cn[nH]c3c2)ccc1OC returned VACV Venus inh inconclusive, VACV mCherry inh inconclusive, AMA1-RON2 inh -11% and Pf growth 96h 13µM*.
`CC(C)(C)OC(=O)N1CCC(c2c(C(=O)NCC3CCN(C4CCCC4)C3)cnn2-c2ccc(F)cc2)CC1` (stereo not drawn) gave VACV Venus inh -25%, VACV mCherry inh -10%, Pf growth 48h 2.6µM*, AMA1-RON2 inh 2% and Pf growth 96h -10%.
For Cc1ccc(-c2nnc3ccc(SCC(=O)N4CCc5ccccc54)nn23)cc1 the results were VACV Venus inh -19%, VACV mCherry inh -12%, Pf growth 48h 22%, AMA1-RON2 inh 0% and Pf growth 96h 41%.
For CSCC(C)N1CCC(n2nccc2NC(=O)CCCc2ccccc2)CC1 (stereo not drawn) the results were Pf growth 48h -9%, AMA1-RON2 inh 11% and Pf growth 96h inconclusive.
Screening CCN(CC)CCCNC(=O)c1cn(CC)c2ccc(S(=O)(=O)N(C)C3CCCCC3)cc2c1=O returned Pf growth 48h inconclusive, AMA1-RON2 inh 4% and Pf growth 96h 21%.
CCc1ccc(-n2nc(CO)c(C(=O)NCCOC)n2)cc1 was read as VACV Venus inh -4% and VACV mCherry inh -5%.
